Data from PubChem BioAssay (Tox21).
Values without a mark were called inactive. Inconclusive results are not listed. A call without a number means that no potency is given here. Calls of active or inactive are those of the source. Unless noted, the call rests on the fitted dose curve; in most records, active means well fitted curve in the direction sought with a large enough effect in the repeat runs; inconclusive means weak or mixed curves; inactive means no such curve, though single readings can be large; an effect the other way counts as inactive or inconclusive.

Tests used:
[1] = qHTS assay to identify small molecule agonists of the TGF-beta/Smad signaling pathway - cell viability counter screen (AID 1346829); further: top concentration of the series differs between compounds; nearly all actives have a fitted effect of over 45% in size
Summary of the method: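 Tox21 qHTS format: SBE-bla HEK 293T cells treated with DMSO-dissolved compounds for 5 hr; CellTiter-Glo luminescence after 30 min at room temperature.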

[2] = qHTS assay to identify small molecule agonists of the TGF-beta/Smad signaling pathway (AID 1346859; active means well fitted activation curve with a large enough effect in the signal ratio in the repeat runs, not every such curve was filed as active; the % refers to the signal ratio; further: series mostly up to about 77 µM)
Summary of the method: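 Each well held 4,000 SBE-bla HEK 293T cells incubated overnight before compound addition; 5 hr later the cleavable FRET substrate went on for 2 hr at room temperature, and fluorescence was read at two emissions.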

[3] = Caspase-3/7 induction in HepG2 cells by small molecules, qHTS assay (AID 1346978); further: nearly all actives have a fitted effect of over 15% in size
Summary of the method: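 Wild-type HepG2 cells (2,000/well) were settled 5 h at 37 C, 5% CO2, then exposed to compounds in DMSO for 17 h. Caspase-3/7 activity was read by luminescence 30 min after adding Caspase-Glo 3/7 reagent at room temperature.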

[4] = Caspase-3/7 induction in CHO-K1 cells by small molecules, qHTS cell viability counter screen (AID 1346979); further: nearly all actives have a fitted effect of over 35% in size
Summary of the method: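 CellTiter-Fluor viability check, qHTS format: wild-type CHO-K1, 16hr compound treatment, 1hr reagent incubation, fluorescence read.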

[5] = Caspase-3/7 induction in CHO-K1 cells by small molecules, qHTS assay (AID 1346980); further: nearly all actives have a fitted effect of over 15% in size
Summary of the method: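 Wild-type cells were seeded at 1,500 per well and settled 5 hr at 37 C, 5% CO2, then exposed to DMSO-dissolved compounds for 17 hr. Caspase-Glo 3/7 reagent was added, and luminescence was read after 30min at room temperature.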

[6] = Caspase-3/7 induction in HepG2 cells by small molecules, qHTS cell viability counter screen (AID 1346981); further: series mostly up to about 92 µM; nearly all actives have a fitted effect of over 30% in size
Summary of the method: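 Cell viability is measured as a cytotoxicity counter screen alongside the Caspase-Glo 3/7 readout in identical wells. Wild-type HepG2 cells are treated with test compounds for 16 hr at 37 C before CellTiter-Fluor addition and a 1-hr incubation.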

[7] = biological target: Nuclear receptor subfamily 1 group I member 2 (Homo sapiens) (UniProt O75469); assay: Human pregnane X receptor (PXR) small molecule agonists, qHTS assay (AID 1346982); further: nearly all actives have a fitted effect of over 35% in size
Summary of the method: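 Cells: HepG2 stably carrying PXR-Luc. Medium held 5% charcoal-stripped FBS. Compounds in DMSO added after 5 hr plating, incubated 24 hr, then luminescence quantified with ONE-Glo.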

[8] = biological target: Nuclear receptor subfamily 1 group I member 2 (Rattus norvegicus) (UniProt Q9R1A7); assay: Rat pregnane X receptor (rPXR) activation by small molecules, qHTS assay (AID 1346983); details: rPXR luciferase reporter cells, One-Glo luminescence, 24 h; max activation: active compounds read high; further: nearly all actives have a fitted effect of over 20% in size
Summary of the method: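 Cell-based rPXR luciferase reporter assay, 2,000 cells per well, rested 5hr at 37 C before compound addition in DMSO, then 24 hr at 37 C. One-Glo reagent was added and luminescence read after 30 min at room temperature.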

[9] = biological target: Nuclear receptor subfamily 1 group I member 2 (Homo sapiens) (UniProt O75469); assay: CYP3A4 induction through human pregnane X receptor (PXR) by small molecules, qHTS assay (AID 1346984); further: nearly all actives have a fitted effect of over 40% in size
Summary of the method: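 Quantitative HTS in DPX-2 cells, i.e. HepG2 transfected with PXR response element and CYP3A4-promoter luciferase. Compounds in DMSO incubated 24hr at 37C; then P450-Glo CYP3A4 substrate, 3uM final, 3hr; One-Glo luminescence.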

[10] = biological target: Cytochrome P450 2C19 (Homo sapiens) (UniProt P33261); assay: Cytochrome P450 Family 2 Subfamily C Member 19 (CYP2C19) small molecule antagonists: luciferase reporter qHTS assay (AID 1671197); further: series mostly up to about 120 µM; nearly all actives have a fitted effect of over 65% in size
Summary of the method: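 Relative luminescence units recorded 20 min after the detection reagent stopped a 1 h, 37C CYP2C19 reaction on proluciferin substrate, which was started by NADPH regeneration following 10 min room-temperature compound preincubation; ketoconazole positive control.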

[11] = biological target: Cytochrome P450 2C9 (Homo sapiens) (UniProt P11712); assay: Cytochrome P450 Family 2 Subfamily C Member 9 (CYP2C9) small molecule antagonists: luciferase reporter qHTS assay (AID 1671198); further: nearly all actives have a fitted effect of over 50% in size; further: potency means the concentration at half of the fitted maximal effect
Summary of the method: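 CYP2C9 activity was measured with a P450-Glo proluciferin substrate. Enzyme–substrate mix was held with compound for 10 min at room temperature, then NADPH regeneration solution was added for 1 h at 37C. Luciferin product was read as luminescence.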

[12] = biological target: Cytochrome P450 1A2 (Homo sapiens) (UniProt P05177); assay: Cytochrome P450 Family 1 Subfamily A Member 2 (CYP1A2) small molecule antagonists: luciferase reporter qHTS assay (AID 1671199); further: nearly all actives have a fitted effect of over 50% in size; further: potency means the concentration at half of the fitted maximal effect
Summary of the method: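 Compounds were incubated with CYP1A2 and a luminogenic proluciferin substrate for 10 min at room temperature before the reaction was started with NADPH regeneration solution. After 1 h, detection reagent was added and light output, proportional to CYP activity, was recorded.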

[13] = biological target: Voltage-gated inwardly rectifying potassium channel KCNH2 (Homo sapiens) (UniProt Q12809); assay: Human Ether-a-go-go-Related Gene (hERG) channel small molecule antagonists: fluorescence cell-based qHTS assay (AID 1671200);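 further: hERG-expressing U2OS cells given a thallium stimulus after FluxOR II dye loading; series mostly up to about 77 µM; nearly all actives have a fitted effect of over 50% in size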
Summary of the method: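 Kinetic two-minute fluorescence traces, sampled at 1 s, were collected following thallium stimulus of U2OS cells (1000 per well) that had been cultured overnight at 37 C and loaded with FluxOR II.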

[14] = biological target: Thyrotropin-releasing hormone receptor (Homo sapiens) (UniProt P34981); assay: qHTS assay to identify small molecule antagonists of the thyrotropin-releasing hormone receptor (TRHR) signaling pathway (AID 1346877; active means well fitted inhibition curve with a large enough effect in the repeat runs, not every such curve was filed as active; further: series mostly up to about 51 µM)
Summary of the method: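 Antagonism is measured as suppression of the calcium response to 1 nM TRH in TRHR-HEK293 cells that have been dye-loaded for 2 h at 37 °C after overnight plating. Each compound is tested at 15 concentrations in triplicate.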

[15] = biological target: Thyrotropin-releasing hormone receptor (Homo sapiens) (UniProt P34981); assay: qHTS assay to identify small molecule agonists of the thyrotropin-releasing hormone receptor (TRHR) signaling pathway (AID 1346891; calls by dose curve; further: series mostly up to about 58 µM)
Summary of the method: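 Screening of agonists relied on calcium signalling in HEK293 cells expressing human TRHR: dye loading 2 h at 37 °C preceded compound addition and a 3-min fluorescence time course.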

[16] = biological target: Cytochrome P450 2D6 (Homo sapiens) (UniProt P10635); assay: Cytochrome P450 Family 2 Subfamily D Member 6 (CYP2D6) small molecule antagonists: luciferase reporter qHTS assay (AID 1671196); further: nearly all actives have a fitted effect of over 50% in size; further: potency means the concentration at half of the fitted maximal effect
Summary of the method: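 Enzyme and proluciferin substrate were first combined with test chemical for 10 min at room temperature. Adding NADPH regeneration solution started a 1 h reaction, stopped with luciferin detection reagent and read by luminescence 20 min later.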

[17] = biological target: Cytochrome P450 3A4 (Homo sapiens) (UniProt P08684); assay: Cytochrome P450 Family 3 Subfamily A Member 4 (CYP3A4) small molecule antagonists: luciferase reporter qHTS assay (AID 1671201)
Summary of the method: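 Proluciferin-to-luciferin conversion by CYP3A4, NADPH-regenerated, 1 h RT; luminescence read as RLU. Ketoconazole as control.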

[18] = Human pregnane X receptor (PXR) small molecule agonists, qHTS cell viability counter screen (AID 1346977); further: nearly all actives have a fitted effect of over 50% in size
Summary of the method: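 Tox21 qHTS format; PXR-Luc HepG2, 2,000/well, charcoal-stripped FBS 5%. Cpd exposure 24hr. Read: CellTiter-Fluor fluorescence, multiplexed with luciferase.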

Sequence of Cytochrome P450 2D6 (Homo sapiens) (P10635 whole entry, looked up): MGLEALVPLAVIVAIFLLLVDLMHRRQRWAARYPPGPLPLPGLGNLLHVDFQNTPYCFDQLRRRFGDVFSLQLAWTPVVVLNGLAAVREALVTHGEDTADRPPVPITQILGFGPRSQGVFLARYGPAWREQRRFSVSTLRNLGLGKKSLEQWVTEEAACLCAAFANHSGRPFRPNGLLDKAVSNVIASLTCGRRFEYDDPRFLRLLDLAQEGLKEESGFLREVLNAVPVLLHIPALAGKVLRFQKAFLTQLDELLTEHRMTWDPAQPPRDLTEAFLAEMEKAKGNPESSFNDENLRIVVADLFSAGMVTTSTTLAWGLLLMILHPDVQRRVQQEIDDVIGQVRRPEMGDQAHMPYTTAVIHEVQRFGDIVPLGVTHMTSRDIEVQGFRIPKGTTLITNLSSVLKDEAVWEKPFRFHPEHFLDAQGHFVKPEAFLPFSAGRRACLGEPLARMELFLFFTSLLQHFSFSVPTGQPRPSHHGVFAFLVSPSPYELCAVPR
Sequence of Cytochrome P450 2C19 (Homo sapiens) (P33261 whole entry, looked up): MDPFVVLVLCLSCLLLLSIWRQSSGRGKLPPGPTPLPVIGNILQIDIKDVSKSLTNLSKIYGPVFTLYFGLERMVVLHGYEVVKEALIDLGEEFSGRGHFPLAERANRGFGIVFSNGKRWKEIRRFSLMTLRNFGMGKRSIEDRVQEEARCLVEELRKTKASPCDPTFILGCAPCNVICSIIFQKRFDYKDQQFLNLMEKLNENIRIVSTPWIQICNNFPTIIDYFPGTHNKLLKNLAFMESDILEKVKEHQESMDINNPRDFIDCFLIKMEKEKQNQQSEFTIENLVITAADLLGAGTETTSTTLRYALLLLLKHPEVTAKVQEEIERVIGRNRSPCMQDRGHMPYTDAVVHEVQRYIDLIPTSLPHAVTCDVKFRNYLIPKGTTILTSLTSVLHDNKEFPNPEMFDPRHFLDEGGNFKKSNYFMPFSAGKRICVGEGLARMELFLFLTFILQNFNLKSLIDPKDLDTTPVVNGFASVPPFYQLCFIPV
Sequence of Cytochrome P450 2C9 (Homo sapiens) (P11712 whole entry, looked up): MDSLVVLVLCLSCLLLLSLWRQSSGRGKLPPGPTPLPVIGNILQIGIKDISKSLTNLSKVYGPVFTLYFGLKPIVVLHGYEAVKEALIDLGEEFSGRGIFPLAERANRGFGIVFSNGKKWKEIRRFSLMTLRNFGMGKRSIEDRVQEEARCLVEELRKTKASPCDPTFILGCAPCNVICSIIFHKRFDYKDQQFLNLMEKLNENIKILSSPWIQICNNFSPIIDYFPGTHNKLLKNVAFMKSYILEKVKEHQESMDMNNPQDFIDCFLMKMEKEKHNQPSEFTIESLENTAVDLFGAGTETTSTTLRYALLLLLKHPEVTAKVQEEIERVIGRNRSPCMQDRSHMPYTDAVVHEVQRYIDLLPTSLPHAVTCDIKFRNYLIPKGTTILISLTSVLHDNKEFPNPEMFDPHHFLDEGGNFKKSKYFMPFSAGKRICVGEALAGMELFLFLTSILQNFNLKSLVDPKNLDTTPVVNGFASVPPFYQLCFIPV
Sequence of Voltage-gated inwardly rectifying potassium channel KCNH2 (Homo sapiens) (Q12809 whole entry, looked up): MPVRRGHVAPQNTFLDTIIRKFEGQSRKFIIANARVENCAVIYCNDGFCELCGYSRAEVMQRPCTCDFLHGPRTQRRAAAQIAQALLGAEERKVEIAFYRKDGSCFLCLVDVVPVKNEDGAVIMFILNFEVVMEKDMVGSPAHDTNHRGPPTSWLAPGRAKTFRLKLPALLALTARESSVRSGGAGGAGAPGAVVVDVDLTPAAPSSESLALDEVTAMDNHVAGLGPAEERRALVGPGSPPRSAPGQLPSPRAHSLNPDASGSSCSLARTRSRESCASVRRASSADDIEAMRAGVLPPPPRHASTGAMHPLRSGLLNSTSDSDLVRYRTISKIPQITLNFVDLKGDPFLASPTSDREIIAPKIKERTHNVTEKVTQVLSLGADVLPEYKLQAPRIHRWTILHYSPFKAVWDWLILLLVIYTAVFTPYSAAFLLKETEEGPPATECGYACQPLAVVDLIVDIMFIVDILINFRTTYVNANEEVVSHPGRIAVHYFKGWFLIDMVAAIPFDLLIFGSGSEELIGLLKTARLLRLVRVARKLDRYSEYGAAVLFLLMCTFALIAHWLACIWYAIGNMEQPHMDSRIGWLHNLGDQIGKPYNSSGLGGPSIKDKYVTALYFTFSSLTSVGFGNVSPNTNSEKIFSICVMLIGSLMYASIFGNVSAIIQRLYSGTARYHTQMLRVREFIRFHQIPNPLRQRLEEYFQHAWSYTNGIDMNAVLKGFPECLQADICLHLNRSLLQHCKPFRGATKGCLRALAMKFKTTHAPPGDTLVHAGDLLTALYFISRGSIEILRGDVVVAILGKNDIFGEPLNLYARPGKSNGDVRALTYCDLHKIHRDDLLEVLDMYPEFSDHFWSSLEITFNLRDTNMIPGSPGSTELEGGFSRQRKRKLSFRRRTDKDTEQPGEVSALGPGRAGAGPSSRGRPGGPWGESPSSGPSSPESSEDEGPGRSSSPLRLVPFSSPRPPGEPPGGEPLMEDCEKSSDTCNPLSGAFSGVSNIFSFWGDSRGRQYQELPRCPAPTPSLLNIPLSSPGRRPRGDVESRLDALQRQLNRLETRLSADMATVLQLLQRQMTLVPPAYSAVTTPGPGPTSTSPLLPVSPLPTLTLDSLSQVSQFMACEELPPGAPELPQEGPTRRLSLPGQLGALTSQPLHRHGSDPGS
Sequence of Cytochrome P450 3A4 (Homo sapiens) (P08684 whole entry, looked up): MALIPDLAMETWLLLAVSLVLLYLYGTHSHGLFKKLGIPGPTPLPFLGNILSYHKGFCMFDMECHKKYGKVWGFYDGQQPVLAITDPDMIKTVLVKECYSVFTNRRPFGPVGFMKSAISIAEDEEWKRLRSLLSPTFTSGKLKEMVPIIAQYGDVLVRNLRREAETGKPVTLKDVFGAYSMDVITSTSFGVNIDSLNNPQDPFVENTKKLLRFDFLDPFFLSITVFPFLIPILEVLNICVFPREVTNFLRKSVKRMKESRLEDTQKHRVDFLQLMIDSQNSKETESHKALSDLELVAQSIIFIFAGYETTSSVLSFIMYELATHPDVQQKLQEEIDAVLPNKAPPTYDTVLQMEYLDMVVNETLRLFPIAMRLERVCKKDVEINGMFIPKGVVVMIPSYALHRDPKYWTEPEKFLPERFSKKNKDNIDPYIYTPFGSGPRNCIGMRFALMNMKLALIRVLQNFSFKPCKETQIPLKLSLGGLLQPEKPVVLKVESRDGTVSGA
Sequence of Nuclear receptor subfamily 1 group I member 2 (Homo sapiens) (O75469 whole entry, looked up): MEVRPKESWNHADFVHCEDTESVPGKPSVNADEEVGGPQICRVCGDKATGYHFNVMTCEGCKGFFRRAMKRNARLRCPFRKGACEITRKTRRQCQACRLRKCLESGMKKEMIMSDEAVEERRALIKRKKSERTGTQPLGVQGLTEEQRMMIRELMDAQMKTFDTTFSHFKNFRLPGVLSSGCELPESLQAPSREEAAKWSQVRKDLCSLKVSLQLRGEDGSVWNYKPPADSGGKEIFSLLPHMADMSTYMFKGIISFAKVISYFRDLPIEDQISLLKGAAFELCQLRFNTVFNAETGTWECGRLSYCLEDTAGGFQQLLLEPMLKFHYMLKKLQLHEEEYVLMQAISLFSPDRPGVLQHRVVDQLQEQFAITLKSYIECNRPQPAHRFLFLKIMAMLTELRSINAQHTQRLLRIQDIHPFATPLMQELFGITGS
Sequence of Cytochrome P450 1A2 (Homo sapiens) (P05177 whole entry, looked up): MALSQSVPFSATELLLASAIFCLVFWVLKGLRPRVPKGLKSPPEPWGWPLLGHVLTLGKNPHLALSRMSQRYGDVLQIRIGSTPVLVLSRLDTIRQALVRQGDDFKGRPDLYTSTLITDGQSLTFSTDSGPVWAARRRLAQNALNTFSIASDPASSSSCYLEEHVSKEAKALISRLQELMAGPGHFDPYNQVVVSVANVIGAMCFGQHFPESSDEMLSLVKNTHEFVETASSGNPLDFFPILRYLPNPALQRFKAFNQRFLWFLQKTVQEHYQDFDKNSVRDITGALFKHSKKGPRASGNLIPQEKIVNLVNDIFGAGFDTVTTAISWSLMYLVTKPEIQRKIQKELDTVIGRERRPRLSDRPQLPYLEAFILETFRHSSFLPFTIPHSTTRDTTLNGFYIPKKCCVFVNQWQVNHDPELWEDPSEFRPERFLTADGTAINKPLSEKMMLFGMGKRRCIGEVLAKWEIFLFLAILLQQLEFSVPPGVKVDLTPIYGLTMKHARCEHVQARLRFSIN
Sequence of Nuclear receptor subfamily 1 group I member 2 (Rattus norvegicus) (Q9R1A7 whole entry, looked up): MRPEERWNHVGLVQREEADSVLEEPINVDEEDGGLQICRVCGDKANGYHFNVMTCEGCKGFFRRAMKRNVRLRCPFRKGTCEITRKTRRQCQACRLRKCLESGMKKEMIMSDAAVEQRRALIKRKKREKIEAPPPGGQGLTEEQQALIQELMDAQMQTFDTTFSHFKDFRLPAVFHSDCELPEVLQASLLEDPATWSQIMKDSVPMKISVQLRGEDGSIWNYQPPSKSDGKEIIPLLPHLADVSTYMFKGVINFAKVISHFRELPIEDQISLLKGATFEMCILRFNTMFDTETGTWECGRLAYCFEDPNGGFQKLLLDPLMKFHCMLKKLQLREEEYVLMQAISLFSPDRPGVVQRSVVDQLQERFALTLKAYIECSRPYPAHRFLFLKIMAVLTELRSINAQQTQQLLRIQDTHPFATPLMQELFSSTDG
Sequence of Thyrotropin-releasing hormone receptor (Homo sapiens) (P34981 whole entry, looked up): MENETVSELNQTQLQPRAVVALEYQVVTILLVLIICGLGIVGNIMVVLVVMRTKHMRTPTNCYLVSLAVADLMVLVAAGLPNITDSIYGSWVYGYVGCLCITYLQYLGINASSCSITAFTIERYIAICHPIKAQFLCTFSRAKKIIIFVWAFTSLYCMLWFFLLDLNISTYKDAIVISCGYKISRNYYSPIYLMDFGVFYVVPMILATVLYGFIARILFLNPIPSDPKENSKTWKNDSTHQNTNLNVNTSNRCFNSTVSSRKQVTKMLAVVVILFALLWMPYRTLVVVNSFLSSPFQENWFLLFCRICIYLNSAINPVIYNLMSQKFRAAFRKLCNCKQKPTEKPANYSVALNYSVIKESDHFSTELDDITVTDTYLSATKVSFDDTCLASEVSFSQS

Structure (SMILES)	outcome [1]	outcome [2]	outcome [3]	Potency [4]	outcome [5]	Potency [6]	Potency [7]	max activation [8]	outcome [9]	Potency [10]	Potency [11]	Potency [12]	Potency [13]	outcome [14]	outcome [15]	Potency [16]	Potency [17]	Potency [18]
COCC(=O)Nc1c(I)c(C(=O)NCC(O)CO)c(I)c(C(=O)N(C)CC(O)CO)c1I (centres undefined)	inactive	inactive	inactive	inactive	inactive	inactive	inactive	-3.61%	inactive	inactive	inactive	inactive	inactive					
Cc1oc(=O)oc1CN1CCN(c2cc3c(cc2F)c(=O)c(C(=O)O)c2n3C(C)S2)CC1 (centres undefined)	inactive				inactive	inactive	inactive	-2.98%	inactive		inactive	inactive	inactive	inactive	inactive	inactive	inactive	
CC(C)(c1ccc(Oc2ccc3c(c2)C(=O)OC3=O)cc1)c1ccc(Oc2ccc3c(c2)C(=O)OC3=O)cc1	inactive	inactive	inactive		inactive						inactive	70.6 µM (active)	inactive			39.7 µM (active)	inactive	inactive
CC(C)COC(=O)CC(C(=O)OCC(C)C)S(=O)(=O)O (centres undefined)	inactive	inactive		inactive	inactive		inactive			inactive	31.7 µM (active)	inactive	inactive			inactive	inactive	inactive
COC(/C=C(\C)CCC=C(C)C)OC	inactive	inactive	inactive		inactive	inactive	inactive			inactive	inactive	inactive				inactive	inactive	
CO[Si](CCCS)(OC)OC	inactive	inactive	inactive	inactive	inactive		inactive			inactive	inactive	inactive	inactive			inactive		inactive
Cc1nc(C)nc(N2C[C@@H](C)N(c3ccnc([C@@H](C)O)n3)[C@@H](C)C2)n1	inactive	inactive	inactive	inactive	inactive	inactive	inactive			inactive	inactive	inactive	inactive			inactive	inactive	
